The record followed here is PMC5540273 (PLoS ONE, 2017).

Test systems include KIT-autoinhibited; KIT; LATS1; LATS2; LCK; LIMK1; LIMK2; LRRK2.
Common to all, as to conditions: concentration: 1 μM, replicates: in singlicate; n = 1
The subject of the next experiment is T1, LKB1.
T1 construct: gene STK11

Another experiment relates to T2, LOK.
T2 construct: gene STK10
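Also: KINOMEscan kinase panel screen.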

Consider `CCCCCc1nc2c(N)ncnc2n1CCCCC` [SKF-97255], for which the “%Inh” value in the experiment with KIT-autoinhibited was 16%; with KIT it was 17%; in the experiment with LATS1, 0%; in the experiment with LATS2, 0%; in the experiment on LCK, 5%; with LIMK1, 0%. Besides, the “%Inh” value in the experiment with LIMK2 is reported as 0%; with LKB1 it was 60%; with LOK, 14%; with LRRK2, 0%.

`Fc1ccc(-c2ncn(CCCN3CCOCC3)c2-c2cccnc2)cc1` [SB-211743]: the “%Inh” value in the experiment with KIT-autoinhibited came to 18%; in the experiment with KIT, 2%; with LATS1 it was 9%; with LATS2 it was 0%; with LCK, 20%; in the experiment on LIMK1 it was 9%. For the same compound, the “%Inh” value came out at 0% in the experiment on LIMK2, 46% in the experiment on LKB1, 14% with LOK and 0% with LRRK2.

Turning to `Nc1nccc(-c2c(-c3ccc(F)cc3)ncn2C2CCN(CC(F)(F)F)CC2)n1` [SB-236560], the “%Inh” value with KIT-autoinhibited came to 11%; in the experiment with KIT, 0%; with LATS1 it was 0%; with LATS2 it was 69%; in the experiment with LCK, 0%; with LIMK1, 5%. In addition, the “%Inh” value was determined as 0% with LIMK2, 0% in the experiment on LKB1, 2% with LOK and 0% with LRRK2.

With `COc1ccc(CNC(=O)NC2CCN(c3ccnc(Nc4ccc(OC)cc4)n3)C2)cc1` (stereo not shown) [GSK1379727], the “%Inh” value in the experiment with KIT-autoinhibited turned out to be 0%; in the experiment on KIT, 16%; in the experiment with LATS1, 6%; in the experiment on LATS2, 0%; in the experiment with LCK it was 8%; in the experiment with LIMK1 it was 0%. The “%Inh” value in the experiment on LIMK2 was determined as 0%; in the experiment on LKB1 it was 15%; in the experiment with LOK, 0%; in the experiment with LRRK2, 0%.

For `NS(=O)(=O)CCc1cccc(Nc2nccc(-c3c(-c4cccc(NC(=O)c5c(F)cccc5F)c4)nn4ccccc34)n2)c1` [GSK336735], the “%Inh” value was 13% in the experiment with KIT-autoinhibited; 100% in the experiment on KIT; 7% in the experiment with LATS1; 7% in the experiment on LATS2; 99.6% in the experiment on LCK; 67% in the experiment on LIMK1. Besides, the “%Inh” value with LIMK2 was 9%; in the experiment with LKB1 it was 1%; in the experiment with LOK it was 99.4%; in the experiment on LRRK2, 0%.

As to `Cc1cccc(Cn2ccn3c(=O)cc(N4CCOCC4)nc23)c1` [GSK2297542], the “%Inh” value in the experiment on KIT-autoinhibited is on record as 1%; in the experiment with KIT it was 38%; with LATS1, 28%; with LATS2 it was 10%; in the experiment with LCK, 26%; with LIMK1, 2%. The “%Inh” value in the experiment with LIMK2 worked out at 10%; in the experiment with LKB1 it was 21%; in the experiment on LOK it was 0%; in the experiment with LRRK2, 0%.

`COCCNC(=O)c1ccc(-c2cc(C(=O)NC3CC3)cc(F)c2C)cc1` [GW868318]: the “%Inh” value in the experiment with KIT-autoinhibited is recorded as 24%; in the experiment with KIT, 26%; in the experiment on LATS1, 10%; in the experiment with LATS2 it was 0%; in the experiment with LCK, 4%; in the experiment on LIMK1 it was 16%. For the same compound, the “%Inh” value is reported as 3% with LIMK2, 49% in the experiment with LKB1, 20% in the experiment on LOK and 62% with LRRK2.

`Cc1cccc(-c2nc(Nc3ccc4ncsc4c3)c3ccccc3n2)n1` [GW867588]: the “%Inh” value in the experiment on KIT-autoinhibited came to 12%; in the experiment on KIT, 0%; with LATS1, 2%; with LATS2, 0%; in the experiment with LCK it was 9%; in the experiment on LIMK1, 4%. Besides, the “%Inh” value in the experiment with LIMK2 stood at 0%; with LKB1, 23%; in the experiment on LOK, 27%; in the experiment on LRRK2 it was 60%.

On to `O=C(NCCNc1ccnc(Nc2ccc(F)cc2)n1)Nc1ccccc1F` [GSK1379880], for which the “%Inh” value was determined as 0% in the experiment on KIT-autoinhibited; 48% with KIT; 0% in the experiment with LATS1; 0% with LATS2; 15% with LCK; 0% in the experiment on LIMK1. Besides, the “%Inh” value with LIMK2, with LKB1, in the experiment on LOK and in the experiment on LRRK2 was 0% throughout.

For `CC(C)Oc1ccc2c(-c3ccnc(Nc4ccc(N5CCN(C)CC5)cc4)n3)cnn2n1` [GW696155], the “%Inh” value with KIT-autoinhibited is recorded as 43%; with KIT it was 91.1%; in the experiment with LATS1 it was 0%; in the experiment on LATS2, 43%; with LCK, 92.6%; with LIMK1, 85%. Moreover, the “%Inh” value was 100% in the experiment with LIMK2, 73% with LKB1, 0% in the experiment with LOK and 27% in the experiment on LRRK2.

For the compound `COc1ccc(Nc2ncc(C#N)c(Nc3ccccc3C(N)=O)n2)cc1N1CCN(C)CC1.Cl` [GSK1558669], the “%Inh” value with KIT-autoinhibited is reported as 96.1%; in the experiment on KIT, 99.9%; in the experiment on LATS1 it was 78%; with LATS2, 98.9%; in the experiment with LCK it was 100%; in the experiment on LIMK1 it was 85%. For the same compound, the “%Inh” value was 93.4% in the experiment on LIMK2, 58% in the experiment with LKB1, 99% in the experiment with LOK and 98.8% in the experiment on LRRK2.

For `COc1ccc(COc2cc(-n3cnc4ccccc43)sc2C(N)=O)cc1` [GSK1024304], the “%Inh” value was determined as 0% with KIT-autoinhibited; 23% in the experiment on KIT; 0% with LATS1; 0% with LATS2; 16% with LCK; 10% with LIMK1. Besides, the “%Inh” value is recorded as 7% in the experiment with LIMK2, 1% in the experiment with LKB1, 0% in the experiment with LOK and 10% in the experiment on LRRK2.

`O=C(Nc1n[nH]c2cc(-c3cccc(F)c3)ccc12)C1CC1` [SB-735464]: the “%Inh” value in the experiment with KIT-autoinhibited amounted to 1%; in the experiment on KIT, 33%; in the experiment on LATS1, 0%; in the experiment on LATS2 it was 18%; in the experiment with LCK it was 3%; with LIMK1 it was 0%. Besides, the “%Inh” value in the experiment on LIMK2 is on record as 0%; in the experiment with LKB1, 0%; with LOK, 6%; with LRRK2 it was 0%.

As to `O=C(NCCCN1CCOCC1)c1cccc(Nc2nccc(Nc3ccc(Oc4ccccc4)cc3)n2)c1` [GW663929], the “%Inh” value in the experiment with KIT-autoinhibited came to 16%; in the experiment on KIT it was 80%; in the experiment on LATS1, 0%; with LATS2 it was 1%; with LCK it was 99.3%; in the experiment on LIMK1 it was 21%. Further, the “%Inh” value in the experiment with LIMK2 is reported as 22%; in the experiment on LKB1, 10%; in the experiment on LOK, 23%; in the experiment with LRRK2, 0%.

Take `N#Cc1c(N2CCOCC2)sc(-c2ccn[nH]2)c1-c1ccc(Cl)cc1`: the “%Inh” value with KIT-autoinhibited was 1%; in the experiment on KIT, 25%; in the experiment with LATS1, 22%; in the experiment on LATS2 it was 15%; with LCK it was 13%; in the experiment on LIMK1 it was 6%. In addition, the “%Inh” value in the experiment with LIMK2 is reported as 0%; in the experiment with LKB1, 25%; in the experiment on LOK it was 5%; in the experiment with LRRK2, 0%.

For the compound `Cc1nnc(-c2ccc(C)c(-c3ccc(C(=O)Nc4ccc(NS(C)(=O)=O)cc4)cc3)c2)o1` [GW702865], the “%Inh” value with KIT-autoinhibited is given as 0%; with KIT, 58%; with LATS1, 0%; in the experiment on LATS2, 1%; in the experiment with LCK, 17%; in the experiment on LIMK1, 0%. The “%Inh” value in the experiment with LIMK2 turned out to be 0%; with LKB1 it was 26%; with LOK, 6%; with LRRK2, 0%.
